# Source: PubChem BioAssay
# This is a sample that favours compounds with a hit; in the whole collection about 2.4% have one here.
# D2 PAM-1: D2 dopamine receptor (human) potentiation. potentiation, % at 10 µM. HEK293 T-REx D2, calcium flux, EC20 dopamine potentiation. hit rate 0.34% among 340,000;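 active means potentiation over 3 SD above the plate norm, cut at about 30% in these data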; further: 0% is about no effect
# Target sequence (P14416 whole entry, looked up): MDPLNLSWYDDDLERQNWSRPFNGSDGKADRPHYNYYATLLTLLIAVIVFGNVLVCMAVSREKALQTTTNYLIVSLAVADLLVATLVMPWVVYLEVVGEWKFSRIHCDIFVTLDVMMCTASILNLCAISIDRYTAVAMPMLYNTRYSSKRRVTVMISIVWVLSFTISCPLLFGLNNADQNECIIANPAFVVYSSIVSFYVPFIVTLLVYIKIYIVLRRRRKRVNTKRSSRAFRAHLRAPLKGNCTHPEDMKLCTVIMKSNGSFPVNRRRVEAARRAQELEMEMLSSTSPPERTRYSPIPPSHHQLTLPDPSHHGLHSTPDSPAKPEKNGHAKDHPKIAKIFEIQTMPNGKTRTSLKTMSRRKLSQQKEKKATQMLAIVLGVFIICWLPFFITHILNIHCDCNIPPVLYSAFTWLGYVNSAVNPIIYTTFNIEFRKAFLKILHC
#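 Potentiation of an EC20 dopamine calcium response is measured in a force-coupled, tetracycline-inducible Hek293 Trex D2 line. Compound-only kinetic reads over 180 s flag agonists before dopamine addition.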
# D2 antagonist: antagonizes the human D2 dopamine receptor; hit rate 2% among 340,000; inhibition, % at 10 µM; HEK293 TREx D2 cells, calcium flux, dopamine EC80; AID 485344; in the data active means inhibition above about 30%; inactive means below that, where a call was filed; further: 0% is about no effect
#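 Inhibition of EC80 dopamine-driven calcium flux, recorded kinetically, defines activity here; cells are a tetracycline-induced HEK293 T-REx line expressing force-coupled D2.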
# D2 ag-1: activates the human D2 dopamine receptor. DiscoveRx PathHunter D2 beta-arrestin, luminescence, 90 min; 100% = 57 uM dopamine signal. P14416. activation, % (concentration not given with the values). hit rate 0.084% among 360,000; in the data active means activation above about 40%; inconclusive means between about 15% and that limit
#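 DiscoveRx PathHunter D2 beta-arrestin cells (2,100/well) attached overnight, then compound-stimulated 90 min at 37 C in HBSS/10 mM HEPES/0.1% Tween-20 buffer; beta-galactosidase complementation read by luminescence after 1 h at ambient temperature. Dopamine 57 uM final (EC100) as control.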
# D2 ag-2: activates the human D2 dopamine receptor; P14416; HEK293 T-REx D2 cells, calcium flux agonist mode; activation, % at 2 µM; hit rate 0.53% among 340,000; AID 485358;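 active means activation over 3 SD above normal in the single-dose calcium agonist read, cut at about 30% in these data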; further: 0% is about no effect
#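 Tetracycline-induced HEK293 Trex cells with D2 receptor force-coupled to calcium signaling, plated overnight at 30 C and loaded with no-wash calcium dye. Calcium flux read kinetically for 180 s after compound addition; responses flag agonists.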
# D2 PAM-2: human D2 receptor positive allosteric modulation | P14416 | DiscoveRx D2 beta-arrestin cells, luminescence, 90 min; 100% = 57 uM dopamine signal | potentiation, % (concentration not given with the values) | hit rate 0.23% among 360,000 | AID 624464; in the data active means potentiation above about 50%; inconclusive means mostly about 30% to 49%
#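 D2 cells co-treated with compound plus 50 nM dopamine (EC20) for 90 min at 37 deg C to detect potentiation. Beta-arrestin recruitment was read as enzyme-fragment luminescence after 1 h at ambient temperature. Full response was set by 57 uM dopamine.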
# * = called active by the depositor; ? = inconclusive; / = not tested or not shown.
SMILES,D2 PAM-1,D2 antagonist,D2 ag-1,D2 ag-2,D2 PAM-2
COc1ccc(OCCOC(=O)c2ccc(F)c(S(=O)(=O)N3CCOCC3)c2)cc1,3,49*,3,18,-1
COc1ccc(NC(=O)c2ccco2)cc1NC(=O)c1cccc(C)c1OC,/,/,/,-1,/
COC(=O)c1[nH]c2cc(C)ccc2c1NC(=O)CN1CCOCC1,-15,5,0,-1,0
O=C(Nc1ccc(OCc2cc(=O)n3c4c(sc3n2)CCCC4)cc1)c1ccc(F)cc1,1,/,/,0,/
COc1cc(C(=O)NC(=S)Nc2ccccc2N2CCCC2)cc(OC)c1OC,7,43*,-4,-1,-23
COCCOc1ccc(C(F)(F)F)cc1NC(=O)c1ccc(C(F)(F)F)cc1,7,59*,0,1,-18
CCC12CCCN3CCc4c(n(c5ccccc45)C(O)(C(=O)OC)C1)C32 (configuration not stated),-30,51*,5,0,-6
Cc1cc(NS(=O)(=O)c2ccc(NC(=O)c3ccc(Cl)cc3[N+](=O)[O-])cc2)no1,-1,41*,-5,1,?
O=C(Nc1ccc(Cl)c(C(F)(F)F)c1)NC1CC2CCCC(C1)N2Cc1ccccc1 (configuration not stated),/,48*,-3,1,-9
Cc1ccc(NC(=O)COc2cccc3c2OC(C)(C)C3)c(O)c1,-3,30*,-2,-1,-13
COc1ccc(-c2c(C)[nH]n3c(=O)c(Cc4ccccc4)c(C)nc23)cc1,-24,31*,-3,1,-40
CCOC(=O)c1cnn(Cc2ccccc2)c1N,-1,1,0,0,8
COC(=O)c1ccc(OC(=O)CN2C(=O)c3ccccc3C2=O)cc1,-4,-10,3,0,75*
Cc1nc(N2CCCC2)c2c(C(=O)N3CCN(c4cc(Cl)ccc4C)CC3)c(C)oc2n1,-7,/,/,-1,/
Cn1c(=O)oc2cc(S(=O)(=O)NC(Cc3ccccc3)C(=O)NCc3ccccc3Cl)ccc21 (configuration not stated),15,/,/,1,/
CCOC(=O)CC(NCc1ccc(OC)c(OCC)c1)c1ccc(C)cc1 (configuration not stated),-20,61*,0,0,-13
CCOC(=O)C(C(=O)OCC)C(Nc1cccc(Br)c1)c1ccccc1 (configuration not stated),1,3,-3,2,-19
CCc1[nH]nc2c1C(c1ccc(C)o1)C(C#N)=C(N)O2 (configuration not stated),-8,64*,-2,0,11
COC(=O)c1cc(OC)c(OC)cc1NC(=O)c1ccco1,2,-4,2,1,-3
COc1ccc(NC2=C(C(C)=O)C(c3ccc(N(C)C)cc3)C(C(C)=O)C(C)(O)C2)cc1 (configuration not stated),1,-1,-4,0,51*
CCOc1cccc2sc(Cl)nc12,1,8,-1,0,-8
CCOc1ccccc1CNC(=O)CN1C(=O)CCc2cc(S(=O)(=O)N3CCCCC3)ccc21,2,/,/,/,/
Cc1ccc(S(=O)(=O)N(C(=O)c2ccncc2)c2ccc(OC(=O)c3ccncc3)c3ccccc23)c(C)c1,/,/,?,/,90*
CCc1ccc(NS(=O)(=O)c2cc(Br)cc3c2N(C(C)=O)CC3)cc1,/,/,/,1,/
CCCn1c(N)c(NCCN2CCOCC2)c(=O)n(CC(=O)NCc2ccccc2)c1=O,3,33*,-3,1,-1
SMILES,D2 PAM-1,D2 antagonist,D2 ag-1,D2 ag-2,D2 PAM-2
O=C(CCNS(=O)(=O)c1ccccc1C(F)(F)F)N1CCN(C(c2ccccc2)c2ccccc2)CC1,0,-15,0,0,-12
OC(COc1ccc2c(c1)CCC2)CN1CCN(c2ccccc2F)CC1 (configuration not stated),8,-21,15,1,-30
COc1ccc(S(=O)(=O)N2CCN(CC(O)CN3CCOCC3)CC2)cc1 (configuration not stated),20,-10,-4,0,-3
COc1ccc(CNCC(O)COc2cccc3c2OC(C)(C)C3)cc1 (configuration not stated),-32,44*,-5,0,-46
COC(=O)c1ccc(NC(=O)CCn2cccn2)cc1,-1,/,/,0,/
CCOc1ccc(C2/C(=C(/O)c3ccc(Cl)cc3)C(=O)C(=O)N2CCCN(C)C)cc1OC (configuration not stated),5,45*,/,0,/
Cc1cccc(N2CCN(C(=O)CCn3c(=O)[nH]c4ccsc4c3=O)CC2C)c1 (configuration not stated),21,-1,56*,-2,?
COc1ccc(-n2nnnc2C2CCN(S(=O)(=O)c3ccc(NC(C)=O)cc3)CC2)cc1,-4,/,/,2,/
COc1ccc(-c2noc(-c3ccc(NCCc4ccccc4)c([N+](=O)[O-])c3)n2)cc1OC,-4,/,/,0,/
CCCCCCn1c(-c2ccco2)nc2oc3cc(OC)ccc3c(=O)c2c1=O,30*,-4,-1,-1,-9
CCCC(C(=O)NC1CCCC1)N(CC1CCCO1)C(=O)CNS(=O)(=O)c1ccc(F)cc1 (configuration not stated),-4,32*,-4,0,-1
O=[N+]([O-])c1nn(-c2ccc3c(c2)OCCO3)n(O)c1=NCCCO,0,4,?,0,73*
Cn1c(Cc2ccccc2)nnc1SCC(=O)NC1CC1,-1,-10,2,0,-3
CC(C)(C)c1ccc(OCC(=O)N/N=C/c2cc(Br)ccc2OC(=O)c2ccco2)cc1,0,34*,-8,1,-11
CC1CCCCN1C(=O)C12CCC(C)(C(=O)C1)C2(C)C (configuration not stated),/,/,-1,/,0
CCOCCCn1c(=N)c(C(=O)NCc2cccnc2)cc2c(=O)n3cc(C)ccc3nc21,-6,/,/,0,/
CC(C)NC(=O)/C(C#N)=C\c1ccc(N(C)C)o1,1,40*,-11,1,-11
COc1cc(OC)c2ccc(=O)oc2c1C(CCN1CCCC(C)C1)c1ccc2c(c1)OCO2 (configuration not stated),-18,83*,-2,-1,-22
COCCCNCCCCOc1ccc(C)cc1[N+](=O)[O-],/,/,0,/,-17
CCOC(=O)C1(Cc2ccccc2C)CCCN(C(=O)c2ccccn2)C1 (configuration not stated),-11,-2,-1,1,0
Cn1cccc1CNCc1ccccc1Cl,-18,2,-4,50*,-10
Cc1cc(C)n(CCCNC(=O)C2CCC(=O)N(CCc3ccc(Cl)cc3)C2)n1 (configuration not stated),6,-1,-2,0,-8
COc1ccccc1CNS(=O)(=O)c1c(C(=O)N2CCCC2)c(C)n(C)c1C,-7,-25,-1,1,-23
CC1(C)CC(NCCN2CCN(C3=CC(=C(C#N)C#N)CC(C)(C)C3)CC2)=CC(=C(C#N)C#N)C1,20,-1,-2,-1,-8
O=C(Nc1cccc(F)c1)NC1CCN(Cc2ccccc2)CC1,-29,89*,-3,0,-18
O=C(C1COc2ccccc2O1)N1CCN(c2ccc(C(F)(F)F)cn2)CC1 (configuration not stated),/,/,2,/,-8
